In all, about 39,000 sequences were measured (“fluorescence intensity (a.u.)”: median about 4,300, highest 2% from about 39,000 on). For the sample, the highest values were picked, then their nearest neighbours and some sequences at random.

This test deals with T1, OsSMF1 (Oryza sativa, UniProt Q6ZLB0 1-436).
T1 sequence: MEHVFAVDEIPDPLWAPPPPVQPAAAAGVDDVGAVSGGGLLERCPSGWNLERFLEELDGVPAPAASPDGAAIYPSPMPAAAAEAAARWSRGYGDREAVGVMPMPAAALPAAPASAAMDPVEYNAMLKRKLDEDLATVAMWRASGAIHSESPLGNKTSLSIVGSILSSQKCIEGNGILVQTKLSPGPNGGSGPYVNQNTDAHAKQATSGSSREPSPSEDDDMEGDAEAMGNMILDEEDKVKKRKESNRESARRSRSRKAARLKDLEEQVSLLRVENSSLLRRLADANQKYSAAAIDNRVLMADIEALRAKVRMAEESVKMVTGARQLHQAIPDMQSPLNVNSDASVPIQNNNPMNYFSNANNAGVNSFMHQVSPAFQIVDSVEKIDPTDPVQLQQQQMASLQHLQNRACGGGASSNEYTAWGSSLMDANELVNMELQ
Briefly: protein-binding microarray (RPBM); PBS, 2% BSA, 51.3 ng/ul salmon testes DNA, 50 uM zinc acetate, 200 nM TF, 25 C, 1 h; high values mean tight binding. The settings on record: protein: recombinant; tags: N-terminal polyhistidine and DsRed monomer fusion (pET32a); chain copies: 2; label: CyDye5-dUTP incorporated in the synthesized complementary strand; 3' TTTTT single-stranded linker to array surface; dsDNA, one strand shown. Summed up: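 Transcription factors, each fused N-terminally to a polyhistidine tag and DsRed, were expressed in E. coli BL21-CodonPlus and purified on Ni–NTA. A custom Agilent array was made double-stranded by primer extension with Cy5-dUTP and blocked with 2% BSA. It was incubated with 200 nM protein in PBS, 2% BSA, salmon testes DNA and 50 µM zinc acetate at 25 °C for 1 h, then washed. The binding signal is per-feature fluorescence intensity (arbitrary units) read on an Axon 4000B scanner.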
As to “CTTCTTCGGGCCTTCTTTCAGAACTTTGGGTGGGCCTCACCGGAGTCACCTAGTGCAG”, the binding signal was 64300 fluorescence intensity (a.u.). Consider “CCCCTCCGCCTCGTCCCCATCGGCCACTGCCACCACCGCCCGGAGTCACCTAGTGCAG”, for which the binding signal is 3700 fluorescence intensity (a.u.). Take “GATATGATTATTTATTTCTTTAAATGAAAATCATGTGTAACGGAGTCACCTAGTGCAG”: the binding signal is 32500 fluorescence intensity (a.u.). “CGATGGCTGCCACTGCCAACGTCAAGCTCCTCTCCGACGGCGGAGTCACCTAGTGCAG”: the binding signal is 3850 fluorescence intensity (a.u.). As to “ACGGAGAAGTCCCGAGACCGGCGCCGCCAGGACCGCCACCCGGAGTCACCTAGTGCAG”, the binding signal was 44400 fluorescence intensity (a.u.). On to “GAATAGCTGCTTGTTAACTAGGGATTAGAGGTGGGGTTTTCGGAGTCACCTAGTGCAG”, for which the binding signal was 17400 fluorescence intensity (a.u.). For the sequence “AGGCGGTTTTGGCTGATGTGGCGTCTACGTGGCTTGTTTGCGGAGTCACCTAGTGCAG”, the binding signal is 25300 fluorescence intensity (a.u.).

Take “AGAGCGATCTGATCGACCGAGTTGTGTCATGCCGTACTACCGGAGTCACCTAGTGCAG”: the binding signal was 4330 fluorescence intensity (a.u.). “CTGTAGAACTTGGACCAGCAGCATCAGCAGTAGTAGCAGGCGGAGTCACCTAGTGCAG”: the binding signal was 3140 fluorescence intensity (a.u.). As to “ACAAACCGAGGAGGAGGAGGAGGGCCCACCAGCCACCACGCGGAGTCACCTAGTGCAG”, the binding signal was 3310 fluorescence intensity (a.u.). As for “TATCCATGGTGTTTAACAATATATCACTGGATACACGTGTCGGAGTCACCTAGTGCAG”, the binding signal was 9700 fluorescence intensity (a.u.).

As to “TTTTCTATAAATTTAGTCAAATATAACAAAGTTTGATTAGCGGAGTCACCTAGTGCAG”, the binding signal was 42600 fluorescence intensity (a.u.). On to “CAAGAATGTACTGAGTACGTCTCAATCCACGTGTTTGAGCCGGAGTCACCTAGTGCAG”, for which the binding signal is 4960 fluorescence intensity (a.u.). Regarding “CTCTCGAAGCTGCCCTAGCCTCTCCGCTGCTCCGATCCACCGGAGTCACCTAGTGCAG”, the binding signal is 24500 fluorescence intensity (a.u.). “AACAGCTCAATTAATTAATCGCCCACACCGAAGCGCGCACCGGAGTCACCTAGTGCAG”: the binding signal was 39800 fluorescence intensity (a.u.). Turning to “TTAAAACTCAATTAATCACACGTTATTACCACCTCGTTTTCGGAGTCACCTAGTGCAG”, the binding signal was 3210 fluorescence intensity (a.u.). For the sequence “GAAGCCATCCACGCGGCACCATCGGACGGCTCTCGCGCCCCGGAGTCACCTAGTGCAG”, the binding signal was 5210 fluorescence intensity (a.u.). Take “CCACCGCCGCCACACAGTCCGCTTCGGTTCCCCGTTTCCGCGGAGTCACCTAGTGCAG”: the binding signal was 65500 fluorescence intensity (a.u.). In the case of “CCACGGGTTCTTCCTCGATGCCTTCTCCGGCGCCGTCCGGCGGAGTCACCTAGTGCAG”, the binding signal is 45300 fluorescence intensity (a.u.). “ATCCACGTGGCAATGTATTAATCCAGTCAGCAACATCTCACGGAGTCACCTAGTGCAG”: the binding signal was 12400 fluorescence intensity (a.u.). As to “CGGTATCGACGCAGCGTCTGAATGCAAGGGCCCGTGGTCACGGAGTCACCTAGTGCAG”, the binding signal is 27400 fluorescence intensity (a.u.). Consider “AAAGGCCACGCCTTTGCCTCGTCAGTTATCTCTTCGTTTCCGGAGTCACCTAGTGCAG”, for which the binding signal was 5220 fluorescence intensity (a.u.). “CGACAGCGGAACGTGAGCTCTGGGGCGACGACGGCGGCAACGGAGTCACCTAGTGCAG”: the binding signal was 46800 fluorescence intensity (a.u.). On to “GTAGAAGACCGGCGGAAAGTGTGAGGAGGGTGACAAGGGGCGGAGTCACCTAGTGCAG”, for which the binding signal was 3420 fluorescence intensity (a.u.).

As to “AAGCTTTGCATTTGGGCGCTGGGCATGTCAGCGTCCGGTTCGGAGTCACCTAGTGCAG”, the binding signal is 4440 fluorescence intensity (a.u.). With “GCCTCCACCTCGCTGCTGCTCCGCCAGCTAGTAGCCGCCACGGAGTCACCTAGTGCAG”, the binding signal is 3350 fluorescence intensity (a.u.). The figure for “CCCGCCGCGCCGCGTCCCGGCCACCGCGCCGCCCGCCGCGCGGAGTCACCTAGTGCAG” is 4250 fluorescence intensity (a.u.); for “GAGTAGAGGTGGGAGGAAGCGGTGGTGTGGTGGGGTGGGGCGGAGTCACCTAGTGCAG” it is 8310 fluorescence intensity (a.u.); for “TCGGCATGGGCGGTGGCGCTGGCGCGTCCTCCGATCCCGTCGGAGTCACCTAGTGCAG” it is 19900 fluorescence intensity (a.u.).

As for “GGATGCATGCATGCTGATGATGTCAGGCTGATACGTGCGTCGGAGTCACCTAGTGCAG”, the binding signal is 7340 fluorescence intensity (a.u.).

Take “AGCATGCACCTTGATCACGGGAACGAGCTAGCGAGAGGCACGGAGTCACCTAGTGCAG”: the binding signal is 3720 fluorescence intensity (a.u.).

“TAGGTCTTCGTCCCACGTGGCATTGACGTGGCGCTTACGCCGGAGTCACCTAGTGCAG”: the binding signal was 30000 fluorescence intensity (a.u.).

For “CGGCCGCCGCGACACCCGCCGCCACGTCGCCCCGCCACGCCGGAGTCACCTAGTGCAG”, the binding signal was 9460 fluorescence intensity (a.u.). Consider “AGTAGCAAAACCTGTTTGTAGAGGAAATTATTATAGTGTTCGGAGTCACCTAGTGCAG”, for which the binding signal is 53700 fluorescence intensity (a.u.). As for “AGAAGGGGAGAAAAGGAAACCGATCTCGGTCATGGCCACGCGGAGTCACCTAGTGCAG”, the binding signal is 50900 fluorescence intensity (a.u.). With “TTTATCAAATATTTTGTTCCAAAGCTTACATAAGCATATGCGGAGTCACCTAGTGCAG”, the binding signal is 3320 fluorescence intensity (a.u.). On to “ATCACTTCATTATCACATGACAGACCAACATATAATGATGCGGAGTCACCTAGTGCAG”, for which the binding signal is 44500 fluorescence intensity (a.u.). With “CGCACACATGAGCTCATGATGTGAACGTGATGATGGTGCGCGGAGTCACCTAGTGCAG” the figure was 48500 fluorescence intensity (a.u.); with “CGGAGTGGCCAGCGTGGTGACAAGCGCGACGTGGCGGCTTCGGAGTCACCTAGTGCAG”, 6830 fluorescence intensity (a.u.).

In the case of “AGCTTCGGAGGCTGTACACGTAATGTGGTCGCTTGTTTGTCGGAGTCACCTAGTGCAG”, the binding signal is 9220 fluorescence intensity (a.u.). In the case of “AGGGAAAAGAGGAGACGGGAGGAAAGGAACGGAGGAGATGCGGAGTCACCTAGTGCAG”, the binding signal is 3340 fluorescence intensity (a.u.). With “GTCAGTGGCTCAGTGCCACCCGTAGTGTACTGCCACTCCGCGGAGTCACCTAGTGCAG” the figure was 3370 fluorescence intensity (a.u.).
